Screens from PubChem.
TDP1 cell CPT = growth inhibition of DT40 Tdp1-/-;hTDP1 cells with camptothecin (screen for TDP1 inhibitors). chicken DT40 Tdp1-/-;hTDP1 cells + 20 nM CPT, ATP luminescence, 48 h. hit rate 12% among 420,000. Potency, µM (doses to about 46.2 µM), most hits filed as inhibitors. AID 686979; also: nearly all actives have a fitted effect of over 55% in size
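Cell growth measured by CellTiter-Glo luminescence after a minimum 48 h, 37 C compound exposure with 20 nM CPT in Tdp1-knockout DT40 cells stably expressing hTDP1, seeded 400/well; qHTS titration format.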
IL1B secr inh = inflammasome signaling inhibition, IL-1 beta readout. THP-1 LPS/ATP IL-1B secretion, AlphaLISA, 16 h; active compounds read low. activity change, % at 57.5 µM. hit rate 4.7% among 360,000. AID 743279; in the data active = activity change below about -50%; inconclusive = mostly about -30% to -49%
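THP-1 cells pretreated 1 hr with compounds (up to 57.5 uM final), then stimulated with LPS (250 ng/mL final) plus ATP (1.25 mM final); secreted IL-1B measured by AlphaLISA after 16 hr, decreased signal indicating inhibition.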
SW480 rereplic = induces DNA re-replication in SW480 colon adenocarcinoma cells; hit rate 1.8% among 340,000; AID 624297; Potency, µM (top dose mostly 46.1 µM), usual class: activators; SW480 DNA re-replication, Hoechst DNA content imaging, 48 h; also: nearly all actives have a fitted effect of over 55% in size
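Cells (250 per well) received 23 nL compound or DMSO by pin tool and were kept 48 hr at 37 C, 5% CO2. Nuclei were then stained with Hoechst for 40 min and scanned for DNA content.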
DT40 TDP1 no CPT = qHTS for Inhibitors of human tyrosyl-DNA phosphodiesterase 1 (TDP1): qHTS in cells in absence of CPT | DT40 Tdp1-/- hTDP1 cells, no CPT, ATP luminescence, 48 h | Potency, µM (highest dose often 46.2 µM), usual class: inhibitors | hit rate 15% among 420,000 | AID 686978, 2013; also: nearly all actives have a fitted effect of over 55% in size
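Chicken DT40 Tdp1-/- cells complemented with human TDP1, screened without camptothecin (DMSO vehicle only), 400 cells/well. Compounds pin-transferred, cells incubated at 37 °C for at least 48 hr. Growth read as ATP-dependent luminescence (CellTiter-Glo, 30 min at RT).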
MCF10A rerep = DNA re-replication induction in MCF 10a cells | hit rate 2.9% among 350,000 | MCF 10A DNA re-replication, Hoechst nuclear intensity, 48 h | Potency, µM (highest dose often 46.1 µM), actives largely listed as activators; also: nearly all actives have a fitted effect of over 50% in size
BCR signal inh = chronic active BCR signaling inhibition. Potency, µM (series often up to 46.1 µM), actives largely listed as inhibitors. hit rate 0.05% among 340,000. ABC-DLBCL IkBa-CBG/CBR reporter, luminescence ratio, 4 h; active = well fitted inhibition curve with a large enough effect in the signal ratio, with a control signal flat, not every such curve was filed as active; inconclusive = small, poorly fitted or top-dose-only effect, or effect the other way, or a change in a side signal; the % refers to the signal ratio
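Cell line TMD8 (human ABC DLBCL), stably expressing tet-inducible CBG68-IkBa fusion and CBR; IMDM/0.5% FBS; cpd up to 46 uM; dox induction, 4 h, 37C/5% CO2; dual luminescence; green/red ratio; MG132 control.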
A number is an active result; [ ] = remark or other dose. Compounds with a hit are over-represented: about 19% of the library has one in this group of screens. Unless noted, calls follow the shape of the dose curve; as a rule, active = well fitted curve in the direction sought with a large enough effect; inconclusive = small, poorly fitted or top-dose-only effect, or another doubt; inactive = no such curve, though single readings can be large; an effect the other way counts as inactive or inconclusive.

For Cc1cc(C)n(-c2nc(N(c3ccccc3)c3ccccc3)nc(-n3nc(C)cc3C)n2)n1 the results were TDP1 cell CPT 18.4µM, IL1B secr inh -84.0, SW480 rereplic inactive, DT40 TDP1 no CPT 13µM, MCF10A rerep inconclusive and BCR signal inh inactive.
Cc1cc(C(=O)Cn2cnc3ccc(Cl)cc3c2=O)c(C)n1C1CC1 was read as TDP1 cell CPT inactive, IL1B secr inh inactive, SW480 rereplic inactive, DT40 TDP1 no CPT inactive and MCF10A rerep inactive.
For O=C(c1ccc(CS(=O)c2ccccc2Cl)o1)N1CCN(c2cccc(Cl)c2)CC1 (configuration not stated) the results were TDP1 cell CPT 0.259µM and DT40 TDP1 no CPT 0.517µM.
`COc1cc2nc(N3CCOCC3)nc(NC3CCN(C)CC3)c2cc1OC` gave TDP1 cell CPT 10µM and DT40 TDP1 no CPT 16µM.
`C[C@@H]1CC[C@]2(C(=O)O)CC[C@]3(C)C(=CCC4[C@]56CC[C@@](O)(OC5)C(C)(C)C6CC[C@]43C)C2[C@H]1C` (some centres not stated) gave TDP1 cell CPT 13µM, IL1B secr inh inactive, SW480 rereplic inactive, DT40 TDP1 no CPT 18µM, MCF10A rerep inconclusive and BCR signal inh inconclusive.
For CCOC(=O)c1oc2ccccc2c1NC(=O)c1ccccc1OC the results were TDP1 cell CPT inconclusive, IL1B secr inh inconclusive, SW480 rereplic inconclusive, DT40 TDP1 no CPT inconclusive, MCF10A rerep inconclusive and BCR signal inh inactive.
For Cc1ccc(Oc2cc([N+](=O)[O-])cc3c2C(=O)Nc2ccccc2O3)cc1 the results were TDP1 cell CPT inconclusive, IL1B secr inh inactive, SW480 rereplic inactive, DT40 TDP1 no CPT 15µM, MCF10A rerep inactive and BCR signal inh inconclusive.
For CSc1ccc(CNC(=O)CCn2ccc3cc(S(=O)(=O)N4CCC(C)CC4)ccc32)cc1 the results were TDP1 cell CPT 20.6µM and DT40 TDP1 no CPT inconclusive.
Screening CN(C)CC1CCC/C(=C\c2ccc(OC(=O)/C=C/c3ccccc3)cc2)C1=O (configuration not stated) returned TDP1 cell CPT 1.3µM, IL1B secr inh -110.8, SW480 rereplic inconclusive, DT40 TDP1 no CPT 1.84µM and MCF10A rerep inactive.
CCOC(=O)c1c(C)[nH]c(C(=O)N2CCN(c3ccc(OC)cc3)CC2)c1C was read as TDP1 cell CPT inactive, IL1B secr inh inactive, SW480 rereplic inactive, DT40 TDP1 no CPT inconclusive, MCF10A rerep inactive and BCR signal inh inactive.
Cc1ccc(C)c2[nH]c(=O)c(CCNC(=O)c3cc4ccccc4o3)cc12 was read as TDP1 cell CPT 18µM, IL1B secr inh inconclusive, SW480 rereplic inactive, DT40 TDP1 no CPT 21µM, MCF10A rerep inactive and BCR signal inh inconclusive.
For COc1ccccc1-c1cnc(C(O)c2ccc(SC)cc2)[nH]1 (configuration not stated) the results were TDP1 cell CPT 29µM, IL1B secr inh inactive and DT40 TDP1 no CPT inconclusive.
COc1ccc(OC)c(C(=O)N2CCC(n3nccc3NC(=O)CC(C)C)CC2)c1 was read as TDP1 cell CPT inactive, IL1B secr inh inactive, SW480 rereplic inactive, DT40 TDP1 no CPT inactive, MCF10A rerep inactive and BCR signal inh inconclusive.
`Cc1ccc(C)c(NC(=O)c2cnn(-c3ccccc3)c2C)c1` gave TDP1 cell CPT inconclusive, IL1B secr inh -57.9, SW480 rereplic inactive, DT40 TDP1 no CPT inconclusive, MCF10A rerep inactive and BCR signal inh inconclusive.
Screening Cc1cccc(-c2nc(NCCCN(C)C)c3ccccc3n2)c1 returned TDP1 cell CPT inconclusive, IL1B secr inh -86, SW480 rereplic inactive, DT40 TDP1 no CPT inconclusive, MCF10A rerep inactive and BCR signal inh inactive.
Screening Cc1ccc(-n2nnnc2CNC(=O)c2cc(C(F)(F)F)cc(C(F)(F)F)c2)cc1C returned TDP1 cell CPT inconclusive and DT40 TDP1 no CPT 16.4µM.
For Cc1cccc(C)c1NC(=O)C(C1CC1)n1c(-c2ccc(-c3ccccc3)cc2)nc2ccccc21 (configuration not stated) the results were TDP1 cell CPT inconclusive, IL1B secr inh inactive and DT40 TDP1 no CPT inconclusive.
For Cc1ccc(NC(=O)CSc2[nH]c(=O)ncc2C)cc1 the results were TDP1 cell CPT inconclusive, DT40 TDP1 no CPT inactive and BCR signal inh inactive.
CCN(c1ccccc1)S(=O)(=O)c1ccc(Cl)nc1 was read as TDP1 cell CPT inactive, IL1B secr inh inactive, SW480 rereplic inactive, DT40 TDP1 no CPT inconclusive, MCF10A rerep inconclusive and BCR signal inh inactive.
COc1ccc(CCNC(=O)c2cc(S(=O)(=O)N3CCOCC3)cn2C)cc1OC was read as TDP1 cell CPT inconclusive, IL1B secr inh inactive, SW480 rereplic inactive, DT40 TDP1 no CPT inactive, MCF10A rerep inactive and BCR signal inh inactive.
`CC(C)Oc1ccc(F)cc1-c1cc(C(=O)Nc2ccc(C(C)(C)C)cc2)[nH]n1` gave TDP1 cell CPT 6.5µM, IL1B secr inh inactive and DT40 TDP1 no CPT 3.3µM.
For S=C(NC1CC1)N1CCN(c2ccc(Cl)cc2)CC1 the results were TDP1 cell CPT 14.6µM, IL1B secr inh inactive, SW480 rereplic inactive, DT40 TDP1 no CPT inconclusive, MCF10A rerep inactive and BCR signal inh inactive.
Screening c1ccc(Cn2cc(-c3ccccc3)cn2)cc1 returned TDP1 cell CPT inactive, IL1B secr inh inactive, SW480 rereplic inactive, DT40 TDP1 no CPT inactive, MCF10A rerep inactive and BCR signal inh inactive.
CC(=O)c1ccc(-c2cc(F)cc3c2OC(CNC(=O)Cc2cn4ccsc4n2)C3)s1 (configuration not stated) was read as TDP1 cell CPT inactive[9.04 µM] and DT40 TDP1 no CPT inactive.
For COC(=O)N/N=C/c1cc(Cl)c(OCc2ccc(F)cc2)c(OC)c1 the results were TDP1 cell CPT inactive, IL1B secr inh inactive, SW480 rereplic inconclusive, DT40 TDP1 no CPT inconclusive, MCF10A rerep inactive and BCR signal inh inactive.
Screening N#Cc1c(NC(=O)COC(=O)C2CC3C=CC2C3)oc(-c2ccccc2)c1-c1ccccc1 (configuration not stated) returned TDP1 cell CPT inactive, IL1B secr inh inactive, SW480 rereplic inactive, DT40 TDP1 no CPT inactive, MCF10A rerep 18µM and BCR signal inh inconclusive.
`O=C(CCCN1C(=O)/C(=C/c2cccs2)SC1=S)Nc1cccc(O)c1` gave TDP1 cell CPT 20.6µM, IL1B secr inh -94.0, SW480 rereplic inconclusive, DT40 TDP1 no CPT 16.4µM, MCF10A rerep inconclusive and BCR signal inh inconclusive.
For CCOc1ccc(-c2nnc(SCC(=O)NCc3ccccc3Cl)o2)cc1 the results were TDP1 cell CPT inactive and DT40 TDP1 no CPT inactive.
COc1ccc(NC(=O)c2cc(C)cc(C)c2)cc1S(=O)(=O)N1CCCCC1 was read as TDP1 cell CPT inactive, IL1B secr inh inactive, SW480 rereplic inactive, DT40 TDP1 no CPT inactive, MCF10A rerep inactive and BCR signal inh inactive.
